In PubChem BioAssay AID1159580 (chemical genetic matrix, 2015):
In all, about 5,500 compounds went through this assay and about 2,000 (36%) were called active. Roughly 18% stayed inconclusive and do not appear here. No stated cut-off is given here; in the data, active means normalized growth mostly below about 0.91 (no sharp cut-off); inconclusive means no clear call, values can overlap the other calls; inactive means mostly above about 0.92. Some of the results follow.

Assay: chemical genetic growth profiling, strain panel (AID 1159580);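 further: tested at 20 µM; growth read once vehicle control cultures reached saturation at 30 °C; 1 = growth at the plate median or of vehicle wells; lower values mean less growth of the strain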
Settings: S. cerevisiae deletion strains, growth OD

Measured: normalized growth

C=CCN1CC[C@]23c4c5ccc(O)c4O[C@@H]2/C(=N\N=C2\CC[C@@]4(O)C6Cc7ccc(O)c8c7[C@@]4(CCN6CC=C)[C@@H]2O8)CC[C@@]3(O)C1C5
inactive: locus YAL040C, strain CLN3, hits give low values 1.01 | locus YCL061C, strain MRC1 (second series), hits give low values 1 | locus YDR150W, strain NUM1, hits give low values 1 | locus YDR363W, strain ESC2, hits give low values 1.01 | locus YER002W, strain NOP16, hits give low values 1 | locus YJR075W, strain HOC1, hits give low values 1 | locus YMR307W, strain GAS1, hits give low values 1.01 | locus YNL175C, strain NOP13, hits give low values 0.988 | locus YNL197C, strain WHI3, hits give low values 1.02 | locus YNL224C, strain SQS1, hits give low values 1.01 | locus YOR083W, strain WHI5 (second series), hits give low values 1.02 | locus YPL055C, strain LGE1, hits give low values 0.982
